In PubChem BioAssay AID463173 (ICCB-Longwood Screening Facility, Harvard Medical School, 2010) one finds survival data, which are given here for 34 compounds.

The structures appear in SMILES notation. In all, about 52,000 compounds went through this assay and about 4,300 (8.3%) were called active. The entries come from a sample that favours actives as a whole. A number with no mark means an inactive call. No stated cut-off is given here; in the data, active means survival mostly below about 52% (no sharp cut-off); inactive means mostly above about 56%.

The test relates to DeltatarO mutant. Briefly: growth inhibition of S. aureus wild type versus tarO mutant, primary screen, teichoic acid synthesis inhibitors, RN4220, OD600 (AID 463173). Particulars: OD600, 18 h, hits give low values, screened at 18.75 µg/mL (by protocol).
As to `CCOc1ccccc1CNC(=O)CN1C(=O)CCCc2ccccc21`, the survival is 86%.

In the case of `Cc1cccn2c(Nc3ccccc3)c(-c3cccs3)nc12`, the survival was 89%.

Regarding `COc1ccc(C(=O)Nc2ccc(-c3nc4ncccc4o3)cc2)cc1`, the survival was 78%.

In the case of `Cc1ccccc1-c1nc2scc(CCNC(=O)C(=O)Nc3ccc(F)cc3F)n2n1`, the survival is -2% (active).

As to `Cc1ccccc1CN1CCc2nc(N3CCN(c4ccccn4)CC3)ncc2C1`, the survival was 94%.

Take `CCC(C(=O)Nc1ccc(C)c(Cl)c1)n1c(=O)c(-c2ccccc2NC(C)=O)nc2ccccc21` (centres undefined): the survival is 63%.

On to `N#CC1=C(N)C(C#N)(C#N)C(c2ccccc2)C2CCCC=C12` (centres undefined), for which the survival is 97%.

Take `Cc1ccc(N2C(=O)c3n[nH]c(C)c3C2c2ccc(C(C)C)cc2)cc1` (centres undefined): the survival was 39% (active).

As to `COc1cccc(NC(=O)c2oc3ccccc3c2NC(=O)c2ccc(C(F)(F)F)cc2)c1`, the survival is 60%.

With `Cc1cccc(NC(=O)c2sc3ncnc(N(C)C4CCCCC4)c3c2C)c1C`, the survival is 118%.

As to `CCCc1cnc2c(c1SCC(=O)Nc1ccc([N+](=O)[O-])cc1)c(=O)n(C)c(=O)n2C`, the survival is 66%.

Turning to `COc1ccc(CNc2ccc3cc(S(=O)(=O)N4CCCCC4)ccc3n2)cc1`, the survival was 79%.

For `Cc1sc2ncn(CC(=O)Nc3ccc(C(C)C)cc3)c(=O)c2c1S(=O)(=O)N1CCN(c2ncccn2)CC1`, the survival is 59%.

With `CCN(CC)CCCNC(=O)CSc1c2c(nc3cc(Cl)ccc13)CCCC2`, the survival is 109%.

For `COc1ccc(Cn2nnc3c(=O)[nH]c(C4CCN(C(=O)c5ccc(C)cc5)CC4)nc32)cc1OC`, the survival was 24% (active).

On to `Cc1ccc(CNC(=O)C(=O)NCC(c2ccco2)S(=O)(=O)c2cccs2)cc1` (centres undefined), for which the survival was 101%.

Turning to `c1ccc(N2CCN(c3ccccc3)C2c2cccs2)cc1`, the survival is 67%.

As for `CCOc1ccc2oc(=O)cc(CN3CCN(C(=O)c4ccc(OC)c(OC)c4)CC3)c2c1`, the survival is 50%.

As for `CCCn1c2ccccc2c2cnn(CC(=O)NCC3CCN(Cc4ccc(F)cc4)CC3)c(=O)c21`, the survival was 68%.

For the compound `Cc1c(NC(=O)c2cc(=O)c3ccccc3o2)c(=O)n(-c2ccccc2)n1C`, the survival is 67%.

For the compound `Cc1ccc(Nc2nc3ccccc3c3nnc(C)n23)c(C)c1`, the survival is 70%.

As for `Cc1ccc(C(C(=O)NC2CCCCC2)N(C)Cc2ccccc2)cc1` (centres undefined), the survival was -3% (active).

Consider `Cn1cc(-c2cc3n(n2)CCC(=O)N3CCCC(=O)NCc2ccccc2)c2ccccc21`, for which the survival is 92%.

Consider `CC1=C(C(=O)Nc2ccccc2)C(c2cccc(Cl)c2)n2nc(SCC(=O)c3ccc(C)cc3)nc2N1` (centres undefined), for which the survival was 52% (active).

As to `O=C(NCCCN1CCN(c2ccccc2F)CC1)c1cc2c(s1)-c1ccccc1OC2`, the survival was 11% (active).

On to `CCc1cc(CC)c(/C=N/NC(N)=O)c(CC)c1/C=N/NC(N)=O`, for which the survival was 94%.

In the case of `CCOc1ccc(Nc2nc3ccccc3n3c(CC)nnc23)cc1`, the survival is 36% (active).

As for `CN(C)c1ccc(CNC(=O)CCCn2ccc3cc(S(=O)(=O)N4CCCC4)ccc32)cc1`, the survival was 8% (active).

With `Cc1ccc(N2CC(NC(=O)c3cc4ccccc4o3)CC2=O)cc1` (centres undefined), the survival is 99%.

Regarding `N#CC(C(=O)c1ccc(F)cc1)c1nc2ccccc2[nH]1` (centres undefined), the survival is 86%.

As to `CCN(CC)c1ncnc(Cl)c1Cc1ccc(OC)cc1`, the survival is 105%.

For `CC(=O)N1CCc2cc(Br)cc(S(=O)(=O)CCC(=O)N3CCN(c4ccccc4)CC3)c21`, the survival is 53% (active).

`Cn1c(NN)nc2c(c1=O)C1(CCCC1)Cc1ccccc1-2`: the survival was 59%.

Take `Cc1nn2c(C)c(C(=O)NCCc3ccccc3)cnc2c1-c1ccccc1`: the survival is 81%.
